Source: PubChem (several laboratories)
The full list was thinned out, with hits kept by preference.
GIRK2 act – Activates human GIRK2-containing potassium channels | P48051 | 34,000 tested, under 10 active | activation (% efficacy), % for hits at 37.5 µM | HEK293 GIRK2/NPY4 cells, thallium flux fluorescence | AID 1259324;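 active = primary screen hit, no activity in plain HEK293 cells, and in GIRK2-only cells above 5% efficacy rising with concentration; inactive = the rest, including fluorescent compounds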;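 note: efficacy is normalized control-subtracted fluorescence 15 s after thallium addition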
Target sequence (P48051 whole entry, looked up): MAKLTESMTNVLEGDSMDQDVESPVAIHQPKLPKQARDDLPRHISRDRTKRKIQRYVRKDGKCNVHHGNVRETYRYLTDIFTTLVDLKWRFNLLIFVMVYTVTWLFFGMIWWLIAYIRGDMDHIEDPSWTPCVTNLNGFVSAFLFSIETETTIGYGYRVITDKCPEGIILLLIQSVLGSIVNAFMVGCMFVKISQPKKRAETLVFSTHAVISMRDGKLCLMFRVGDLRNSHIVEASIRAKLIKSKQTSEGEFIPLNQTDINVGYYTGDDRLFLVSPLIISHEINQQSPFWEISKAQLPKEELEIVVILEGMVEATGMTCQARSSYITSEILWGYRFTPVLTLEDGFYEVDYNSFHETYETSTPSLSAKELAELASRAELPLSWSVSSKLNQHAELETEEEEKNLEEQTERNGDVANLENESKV
GluA2 TARP mod – modulators of AMPA receptor GluA2-stargazin complexes; HEK293 GluA2+stargazin, membrane potential dye (FDSS), glutamate EC50; hits were called plate by plate, in both directions; calls only at 30 µM; hit rate 3.5% among 40,000;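 active = any of four per-well response measures lying three or more SD from its plate-wide compound average, in either direction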
* = called active by the depositor; i = inactive; x = no result shown; + = active, no number; ! = not confirmed by another sample.

SMILES	GIRK2 act	GluA2 TARP mod
Cc1cccc(C)c1NC(=O)C(=O)NCC1CCN(C(C)C)CC1	i	x
COc1ccc(S(=O)(=O)N2CCCc3cc(NC(=O)NCc4ccccc4)ccc32)cc1	x	i
Cc1cc(=O)n(CC(=O)Nc2cc(C(F)(F)F)ccc2Cl)cn1	i	i
N#Cc1ccc(NC(=O)CSc2ncc(S(=O)(=O)c3cccs3)c(N)n2)cc1	i	+
Cc1cn2c3c(=O)n(CCN4CCOCC4)c(=O)n(C)c3nc2n1C1CCCCC1	x	i
COc1ccc(-c2ccc(=O)n(CCNC(=O)c3ccc(S(=O)(=O)N4CCCCC4)cc3)n2)cc1	x	+
Cn1c(-c2ccccn2)nn(CCNC(=O)C2(c3ccc(Cl)cc3)CCCC2)c1=O	i	+
COC(=O)NCCc1nc2ccccc2n1Cc1c(F)cccc1Cl	x	+
COc1ccc(CNC(=O)Cn2nc3c(c2NC(=O)c2ccc(C)c(C)c2)CSC3)cc1	i	i
CCOc1ccc2ccccc2c1C(=O)NCC(c1cccc(OC)c1)N1CCOCC1 (stereo unspecified)	i	+
COc1cc(NS(=O)(=O)c2cc(C)ccc2OC)ccc1N1CCCC1=O	i	i
CCC(C)NC(=O)Cn1cnc2c(sc3nc(C)cc(C)c32)c1=O (stereo unspecified)	i	+
COC(=O)c1scc(-c2ccccc2)c1S(=O)(=O)N1CCCC1	x	i
COc1ccccc1CCNC(=O)c1cnn2c(C(F)F)cc(C)nc12	x	+
Cc1nnc(NC(=O)Cc2csc(SCC(=O)c3ccc4c(c3)OCO4)n2)s1	i	x
Cc1cc(-c2nnc(SCC(=O)Nc3ccc4c(c3)OCCO4)o2)c(C)o1	i	i
O=C(CCCCCn1c(=S)[nH]c2ccccc2c1=O)NCC1CCCO1 (stereo unspecified)	i	i
Cc1cc(N(C)C)nc(NCCNC(=O)c2cnccn2)n1	i	+
CN(C(=O)Cn1cnc2c(-c3ccccc3)csc2c1=O)c1ccc(F)cc1	i	i
CC(C(=O)N1CCN(c2cccc(Cl)c2)CC1)c1ccc([N+](=O)[O-])cc1 (stereo unspecified)	x	+
COc1ccccc1OCC(=O)Nc1ccc2c(c1)N(C(=O)C1CCCC1)CC2	i	x
CSc1nn(CC(=O)Nc2ccc3c(c2)OCO3)c(N)c1S(C)(=O)=O	i	i
CN(C)CCN(C(=O)c1ccn(C)n1)c1nc2ccc(Cl)cc2s1	i	+
CC(=O)N1CCc2c(sc3nc(SCc4ccc([N+](=O)[O-])cc4)n(Cc4ccco4)c(=O)c23)C1	x	i
O=C(NCC1(c2ccccc2)CCOCC1)c1ccccc1C(F)(F)F	i	i
SMILES	GIRK2 act	GluA2 TARP mod
CCOC(=O)C1CCN(C(=O)Cc2csc(Nc3ccccc3)n2)CC1	i	i
CN(C)C(CNC(=O)c1ccccc1Cl)c1cccc2ccccc12 (stereo unspecified)	x	i
CCOC(=O)c1oc2ccccc2c1NC(=O)c1ccno1	i	i
Cc1ccc(OCCCC(=O)Nc2nccs2)c(C)c1	i	i
CSc1ccccc1C(=O)Nc1ccc(CC(=O)N2CCC(O)CC2)cc1	i	i
CCC(=O)Nc1nc2ccc([N+](=O)[O-])cc2s1	i	+
COc1ccc(NC(=O)Cn2c(=O)n(C(C)C)c(=O)c3nscc32)cc1OC	i	i
CCc1ccc(OC)c(S(=O)(=O)NCC(c2cccn2C)N2CCOCC2)c1 (stereo unspecified)	i	i
Cc1cc(-c2nnc(NC(=O)COc3ccc(Cl)cc3)o2)nn1C	i	i
COc1ccc(NC(=O)c2ccc(=O)n(CC(=O)NCCc3ccccc3)n2)cc1	i	i
COc1ccc(N2CCN(C(=O)c3cc4ccccc4oc3=O)CC2)nn1	i	x
O=C(CS(=O)(=O)c1ccc(Cl)s1)Nc1ccc(Oc2ccccc2)cc1	i	i
O=C(NC1CCCCC1)N(CCc1ccccc1)Cc1ccccn1	i	i
CCCCn1c(SCc2nc(-c3cc(OC)cc(OC)c3)no2)nc2ccsc2c1=O	i	i
CCOC(=O)c1c(NC(=O)c2ccc(S(=O)(=O)N(C)C3CC3)cc2)sc2c1CCN(CC)C2	i	+
COc1cc(C(C)=O)ccc1OCC(=O)N1CCN(c2ccc3nncn3n2)CC1	i	+
CC(Oc1ccccc1)C(=O)Nc1cccc(-c2cnc3n2CCC3)c1 (stereo unspecified)	i	i
O=C(CCCn1nc(-c2cccs2)ccc1=O)Nc1ccc(Oc2ccccc2)cc1	i	x
CN(C1CCCC1)S(=O)(=O)c1ccc(C(=O)Nc2ncnc3sccc23)cc1	x	i
O=C(Cn1cnc(-c2ccccc2)cc1=O)N1CCCCC1	i	i
CCCOC(=O)c1cc2cc(Br)cc(OC)c2oc1=O	i	+
COC(=O)COc1ccc2c(c1)O/C(=C\c1cc(OC)c(OC)c(OC)c1)C2=O	x	i
CCOc1ccccc1C(=O)N1CCN(c2ncnc3c2nnn3-c2ccc(F)cc2)CC1	i	i
O=C(NCCS(=O)(=O)N1CCN(c2ccccn2)CC1)C12CC3CC(CC(C3)C1)C2	i	x
CC1CCN(c2nc3c(c(=O)[nH]c(=O)n3C)n2CC(O)COc2ccc(Cl)cc2)CC1 (stereo unspecified)	x	i
SMILES	GIRK2 act	GluA2 TARP mod
CCC(O)c1nc2ccccc2n1CCOc1ccccc1 (stereo unspecified)	x	+
CSc1ccccc1C(=O)NCc1n[nH]c(=O)c2ccccc12	i	i
Cc1cccc(N2C(=O)CC(c3cn(C)c4ccccc34)C2=O)c1 (stereo unspecified)	x	i
CCOc1ccccc1NC(=O)CSc1nnnn1-c1ccccc1C(F)(F)F	i	i
Cc1ccc(Cn2cc(C(=O)Nc3c(C)cccc3C)ccc2=O)cc1	i	i
CCOc1ccc(CCNC(=O)C2CCC(Cn3c(=O)[nH]c4ccsc4c3=O)CC2)cc1 (stereo unspecified)	x	i
NC(=O)c1ccsc1NC(=O)C1CCCCC1	i	i
CCN(CC)S(=O)(=O)c1ccc(C(=O)Nc2nnc(-c3cc(C)n(C)n3)o2)cc1	i	+
Cc1cc2nc(NC(=O)c3ccc(S(=O)(=O)C(C)C)cc3)sc2cc1C	i	i
COc1ccc(-c2ccc(=O)n(CCNS(=O)(=O)c3c(C)cc(C)cc3C)n2)cc1	x	i
COc1ccc2nc(-c3ccc(C)c(NS(=O)(=O)c4ccc(C)s4)c3)cn2n1	i	+
COc1ccccc1-c1nnc(NC(=O)Cc2ccc(SC)cc2)o1	x	i
O=C(Cc1csc(Nc2ccccc2)n1)NCCc1ccccc1	i	i
COc1ccc(-c2nnc(NC(=O)Cc3ccc(SC)cc3)o2)c(OC)c1	x	+
Cn1c(=O)c2cc(C(=O)Nc3ccccc3F)sc2n(C)c1=O	i	+
O=C(Nc1nnc(-c2ccc(Br)s2)o1)c1cc(Cl)ccc1Cl	i	+
COc1cc(N2CCN(S(=O)(=O)c3c(C)noc3C)CC2)nc(OC)n1	i	i
O=C1CC(NC(=O)NC(c2ccccc2)c2ccccc2)CN1 (stereo unspecified)	i	x
CCc1ccc(S(=O)(=O)Nc2ccc(-c3cn4nc(OC)ccc4n3)cc2)s1	i	i
CCOc1ccc(-c2cccc(NC(=O)COc3ccc(C(=O)c4ccccc4)cc3)c2)nn1	i	i
COc1ccc(CCS(=O)(=O)NCC2CCN(Cc3ccccc3)CC2)cc1	i	+
COc1ccc(C(=O)Nc2ccc(N3CCCCC3=O)cc2)cc1OC	i	i
